Hits are enriched below; roughly 6.5% of the tested compounds scored in any of these assays.
Marburg entry inh – qHTS for inhibitors of binding or entry into cells for Marburg Virus | Marburg virus pseudotyped entry inhibition, cell reporter | Potency, µM (top dose mostly 37.8 µM), inactives show at the top dose activity change, negative = inhibition, usual class: inhibitors | 300,000 tested, 1.8% active | AID 540276, 2011; calls by dose curve; tested in HEK293 cells; note: potency is the fitted concentration of half-maximal effect
HCMV antiviral – qHTS Assay for inhibitors of the human cytomegalovirus (HCMV); HFF cells, HCMV-luciferase reporter, 72 h; active compounds read low; activity change, negative = inhibition, % at 57.5 µM; 410,000 tested, 4.5% active; AID 1259415, 2018; in the data active = activity change below about -60%; inconclusive = no clear call, values can overlap the other calls; inactive = above about -39%
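After 16 h attachment at 37C, HFF cells received test compound and HCMV-luciferase (1 PFU/cell); reporter luminescence read 72 h later, data normalized against buffer-only and known inhibitor Salinomycin.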
FMDV antiviral – High Throughput Screening for Foot and Mouth Disease Virus Antivirals. Potency, µM (highest dose often 57.9 µM), inactives show at the highest dose activity change, negative = inhibition, usual class: inhibitors. AID 1159524, 2015. FMDV antiviral cell-based qHTS. 410,000 tested, 1.2% active; calls by dose curve; tested in HEK293T cells; note: read-out not given here; potency is the fitted concentration of half-maximal effect; nearly all actives have a fitted effect of over 45% in size
Vaccinia Venus – qHTS for Stage-Specific Inhibitors of Vaccinia Orthopoxvirus: Venus Reporter Primary qHTS; Vaccinia virus Venus reporter expression, fluorescence; Potency, µM (highest dose often 36.5 µM), for the others: at the highest dose activity change, negative = inhibition, actives largely listed as inhibitors; 330,000 tested, 0.46% active; AID 720580, 2013; calls by dose curve; tested in A549 cells; note: potency is the fitted concentration of half-maximal effect; nearly all actives have a fitted effect of over 30% in size
Lassa entry inh – qHTS for Inhibitors of binding or entry into cells for Lassa Virus; Lassa virus pseudotype entry inhibition, cell reporter; 300,000 tested, 1.2% active; Potency, µM (top dose mostly 37.9 µM), inactives show at the highest dose activity change, negative = inhibition, usual class: inhibitors; AID 540256, 2011; calls by dose curve; tested in HEK293 cells; note: potency is the fitted concentration of half-maximal effect; nearly all actives have a fitted effect of over 50% in size
Vaccinia mCherry – qHTS for Stage-Specific Inhibitors of Vaccinia Orthopoxvirus: mCherry Reporter Primary qHTS. Vaccinia virus mCherry reporter infection, fluorescence. Potency, µM (top dose mostly 36.5 µM), for the others: at the highest dose activity change, negative = inhibition, usual class: inhibitors. 310,000 tested, 0.63% active; calls by dose curve; tested in A549 cells; note: potency is the fitted concentration of half-maximal effect; nearly all actives have a fitted effect of over 35% in size
An asterisk follows results filed as active; i = inactive; ? = inconclusive; / = not tested or not shown; [ ] = dose if it differs, or a comment. % is set by controls: 0 for no effect and ±100 for the full control effect.

SMILES	Marburg entry inh	HCMV antiviral	FMDV antiviral	Vaccinia Venus	Lassa entry inh	Vaccinia mCherry
COC(=O)C1CCN(c2nc3ccccc3nc2[C@@H](C#N)C(=O)NCCc2ccccc2)CC1	0%	/	/	/	/	/
CC(C)(C)OC(=O)N(CCc1ccccc1)Cc1ccc(OCc2cccc(NC(=O)C3CC3)c2)cc1	/	?	22µM*	-26%	/	i
Cc1cc(SCC(=O)N/N=C/c2ccc(O)cc2O)c(C)cc1Br	?	-83*	?	/	4.6µM*	/
CC(C)(C)c1ccc(C2NC(=O)c3n[nH]c(-c4cccs4)c32)cc1 (configuration not stated)	?	-91*	-15%	-7%[7.34 µM]	-25%[46.1 µM]	-4%[7.34 µM]
COc1cccc(CNc2nc3cc(-c4ccc(OC)c(OC)c4)sc3c(=O)n2C)c1	/	21	?	-30%	/	-8%
CCCC1OC2C[C@@H]3[C@H]4CCC5=CC(=O)C=C[C@]5(C)[C@H]4C(O)C[C@]3(C)[C@]2(C(=O)CO)O1 (some centres not stated)	/	/	/	-28%	/	-26%
CCOc1ccccc1CNC(=O)c1cc2oc3ccccc3c2n1C	?	-85*	1%	/	?	/
CCN(CC)C(=O)c1sc2c(c1C)c(=O)n(CCc1ccccc1)c(=O)n2Cc1ccc(F)cc1Cl	/	7	-6%	-17%	7%[46.1 µM]	-18%
CC(=O)C1=C(c2ccc(Cl)c(Cl)c2)N(C(C)=O)n2c(nnc2C2CCCCC2)S1	/	33	-14%	-11%	18%[46.1 µM]	-10%
C[C@H]1CCC[C@]2(C)C[C@H]3OC(=O)C(CN4CCCCCC4)[C@H]3C=C12 (some centres not stated)	/	?	22µM*	/	/	/
Cc1ccccc1CN1[C@@H](C)[C@H](c2ccccc2)Oc2cccc(NCCc3ccccc3)c2S1(=O)=O	/	-10	/	/	/	/
Cc1nc(C)c(C(=O)Nc2ncc([N+](=O)[O-])s2)o1	?	?	-92%	-4%	5.6µM*	-1%
O=C(NCc1ccccc1)C1=C[C@H](c2ccccc2)C[C@H](OCc2ccc(CO)cc2)O1	/	-91*	14%	-20%	/	-13%
Cc1ccc(Cn2ncc3c(N4CCN(c5ccccc5C)CC4)ncnc32)cc1	?	-14	18µM*	?	?	/
Cc1cccc(-n2c(/C=C/c3cccc4ccccc34)nc3ccccc3c2=O)c1	/	?	?	-26%	16%[46.1 µM]	-25%
Cc1ccc(S(=O)(=O)Nc2ccc3c4c(cccc24)CC3)c(C)c1	?	-70*	31%	-29%	-22%	?
Cc1nc(C(F)(F)F)ccc1C(=O)N1CCC1(C)C(=O)NS(=O)(=O)c1cccc(Cl)c1 (configuration not stated)	/	-91*	-19%	-2%	/	-10%
O=C(Cn1c(=O)nc(-c2ccccc2)c2cc(Cl)ccc21)N1CCN(c2ccccc2F)CC1	/	-9	5%	-8%	?	i
O=[N+]([O-])c1ccc(/C=N/Nc2cc(Cl)nc(-c3ccccc3)n2)cc1	-13%	-28	-24%	0%	-13%	-3%
O=C(C[C@H]1C[C@H](C(=O)N2CCCCC2)[C@@]2(CCc3ccccc3)c3[nH]c4ccc(Cl)cc4c3CCN2C1=O)NCCCn1ccnc1	/	-25	?	11µM*	/	-20%
CC(C)c1ccc(NC(=O)c2cc3c([nH]c2=O)CC(C)(C)CC3=O)cc1	/	/	/	-4%	/	22%
CN(CCCN(Cc1ccc(Cl)cc1)c1ccc(Br)cn1)C(=S)NCCCc1cnc[nH]1	/	/	/	-19%	/	4%
O=C1NC2(CCCCC2)N=C1c1ccc(F)cc1	-16%	-74*	-15%	-10%	-18%[14.3 µM]	-15%
